This is one part of a sample in which hits are shown more often than they occur.
AMA1-RON2 inh: inhibitors of Plasmodium falciparum AMA1-RON2 interaction; 360,000 compounds, 0.2% hits; AID 720542; AlphaScreen AMA1-biotinylated RON2 peptide binding; Potency, µM (series often up to 58.2 µM), for the others: at the highest dose activity change, negative = inhibition, usual class: inhibitors; active = well fitted inhibition curve with a large enough effect; inconclusive = small, poorly fitted or top-dose-only effect; inactive = no such curve, though single readings can be large or run the other way;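 also: potency is read from the fitted curve at half-maximal effect; 0% = vehicle wells and -100% = peptide control; nearly all actives have a fitted effect of over 45% in size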
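AMA1 (3D7) with his tag at 25 nM final met compounds first, then biotinylated RON2 peptide at 25 nM; detection used donor plus acceptor beads, 10 µg/mL apiece, read by AlphaScreen after 30 min at room temperature.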
Marburg entry inh: inhibitors of Marburg virus binding or cell entry; Marburg virus pseudotyped entry inhibition, cell reporter; Potency, µM (doses to about 37.8 µM), inactives show at the highest dose activity change, negative = inhibition, most hits filed as inhibitors; 300,000 compounds, 1.8% hits; calls by dose curve; tested in HEK293 cells; also: potency is read from the fitted curve at half-maximal effect; % is scaled to controls: 0 for no effect and ±100 for the full control effect
CHX counter: counter-screen hit for Shiga toxin inhibitors, cycloheximide; cell reporter, cycloheximide protein synthesis inhibition counterscreen; max response, %; 300,000 compounds, 12% hits; in the data active = max response mostly above about 13%, no sharp cut-off; inactive = mostly below about 14%; also: read at 38.3 µM for the half of the compounds with a filed dose; 0% is about no effect
Shiga inhibitor: Shiga toxin inhibition | AID 2315 | Vero cells, Shiga toxin protein synthesis inhibition reporter | 290,000 compounds, 9.2% hits | inhibition, % at 38.7 µM; in the data active = inhibition mostly above about 28%, no sharp cut-off; inactive = mostly below about 43%; also: 0% is about no effect
Lassa entry inh: blocks Lassa virus binding to or entry into cells; Lassa virus pseudotype entry inhibition, cell reporter; Potency, µM (highest dose often 37.9 µM), for the others: at the top dose activity change, negative = inhibition, most hits filed as inhibitors; 300,000 compounds, 1.2% hits; AID 540256; calls by dose curve; tested in HEK293 cells; also: potency is read from the fitted curve at half-maximal effect; % is scaled to controls: 0 for no effect and ±100 for the full control effect; nearly all actives have a fitted effect of over 50% in size
The depositor's hits bear a star; [ ] = another dose, or the depositor's remark.

COCCN(C(=O)CCC(=O)Nc1cc(C)on1)C(C(=O)NC1CCCC1)c1ccccc1C (stereo not drawn) was read as AMA1-RON2 inh 0%, Marburg entry inh 18%[46.1 µM], CHX counter -2, Shiga inhibitor -2 and Lassa entry inh 23%[46.1 µM].
For CCCNS(=O)(=O)c1ccc(OCC(=O)Nc2ccccc2F)cc1 the results were AMA1-RON2 inh -4%, Marburg entry inh -4%, CHX counter 13, Shiga inhibitor 11 and Lassa entry inh 6%.
COc1ccc2nc(C(c3ccc(C)cc3)n3c(-c4ccccc4Br)nc4ccccc43)[nH]c2c1 (stereo not drawn) was read as AMA1-RON2 inh 63%.
COc1ccc(C(O)Cc2nccn2C)cc1 (stereo not drawn) was read as AMA1-RON2 inh -7%.
Cc1cc(NC(=O)CSc2nc3c(c(=O)n2Cc2ccccc2)SC(C)C3)no1 (stereo not drawn) was read as AMA1-RON2 inh -1%, CHX counter -5 and Shiga inhibitor 15.
Screening COc1ccccc1N1CCN(C(c2ccc(N(C)C)cc2)c2nnnn2CCc2ccccc2)CC1 (stereo not drawn) returned AMA1-RON2 inh 20µM*, Marburg entry inh inconclusive, CHX counter -1, Shiga inhibitor 14 and Lassa entry inh inconclusive.
Cc1ccc(N/N=C(/Sc2nnnn2-c2ccccc2)C(=O)c2ccccc2)cc1 was read as AMA1-RON2 inh 5%, Marburg entry inh -5%, CHX counter -2, Shiga inhibitor -51 and Lassa entry inh -5%.
Cc1cccc(N(C(=O)c2nsc(Cl)c2Cl)C(C(=O)NC2CCCC2)c2ccc(O)cc2)c1 (stereo not drawn) was read as AMA1-RON2 inh 9%, Marburg entry inh 4%, CHX counter -2, Shiga inhibitor 8 and Lassa entry inh inconclusive.
O=C1C(Cl)=C(N2CCCCCC2)C(=O)N1c1ccc(Cl)cc1 was read as AMA1-RON2 inh 74%, CHX counter 12* and Shiga inhibitor 18.
For COC(=O)c1cn(CCOc2ccccc2)c2ccccc12 the results were AMA1-RON2 inh 34%, Marburg entry inh -26%, CHX counter 55*, Shiga inhibitor 79* and Lassa entry inh inconclusive.
`COc1ccc(NC(=O)CC2Oc3ccccc3NC2=O)cc1` (stereo not drawn) gave AMA1-RON2 inh 0%, CHX counter 9 and Shiga inhibitor -4.
CCOc1ccc(-c2nc(Cn3c(=O)cc(C)c4c(C)nn(-c5ccc(C)cc5)c43)c(C)o2)cc1 was read as Lassa entry inh 14%[46.1 µM].
`COc1ccccc1C(=O)Nc1nc2cc3c(cc2s1)OCO3` gave AMA1-RON2 inh -3%, CHX counter 55* and Shiga inhibitor 90*.
For COc1cccc(/C=N/n2c(SC)nnc2-c2ccccc2)c1OC the results were AMA1-RON2 inh 0%, Marburg entry inh inconclusive, CHX counter -2, Shiga inhibitor -15 and Lassa entry inh 11µM*.
`C/C(=N\Nc1nc(N)cc(Cl)n1)c1cccc([N+](=O)[O-])c1` gave AMA1-RON2 inh 46%, Marburg entry inh 3%, CHX counter 37*, Shiga inhibitor 75* and Lassa entry inh -15%[14.3 µM].
O=C(Cc1ccc(Br)cc1)N1CCN(Cc2ccccc2)CC1 was read as AMA1-RON2 inh 30%, Marburg entry inh inconclusive, CHX counter 18*, Shiga inhibitor 21 and Lassa entry inh inconclusive.
COc1ccc(OC)c(NC(=O)c2cc3cc(C)ccc3n2C)c1 was read as Marburg entry inh 14%[46.1 µM] and Lassa entry inh 6%[46.1 µM].
`O=C(COc1ccc(Br)cc1Cl)NC(=O)Nc1ccc2c(c1)OCCO2` gave AMA1-RON2 inh 11%, Marburg entry inh 19%[46.1 µM], CHX counter 36*, Shiga inhibitor 63* and Lassa entry inh -4%[46.1 µM].
For O=C(c1cc(-c2ccccc2)on1)N1CCCc2ccccc21 the results were AMA1-RON2 inh 0%, CHX counter 50* and Shiga inhibitor 61*.
Screening COc1ccc(C(=O)c2sc(Nc3ccc(NC(C)=O)cc3)nc2C)cc1 returned AMA1-RON2 inh -3%, CHX counter 0 and Shiga inhibitor 12.
`CCOc1cc(N2CCOCC2)c(OCC)cc1NC(=O)COc1ncnc2ccccc12` gave AMA1-RON2 inh -13%, Marburg entry inh -35%, CHX counter -1, Shiga inhibitor -11 and Lassa entry inh -18%.
`c1ccc(NCc2ccncc2)cc1` gave AMA1-RON2 inh 6%, CHX counter 1 and Shiga inhibitor 3.
Screening Cc1nc2ccccc2nc1OCc1cccc(Cl)c1 returned AMA1-RON2 inh -7%[11.6 µM], Marburg entry inh 4%, CHX counter -4, Shiga inhibitor -4 and Lassa entry inh 17%.
Screening CCOc1ccc2nc(NS(=O)(=O)Cc3ccccc3)sc2c1 returned AMA1-RON2 inh 9%, Marburg entry inh inconclusive, CHX counter 20*, Shiga inhibitor 10 and Lassa entry inh -5%.
Screening CC(C)c1ccc(C2/C(=C(/O)c3ccc(F)cc3)C(=O)C(=O)N2CCCN2CCOCC2)cc1 (stereo not drawn) returned AMA1-RON2 inh 7%, CHX counter -1 and Shiga inhibitor 7.
Screening O=S(=O)(Nc1nc2ccccc2nc1N1CCc2ccccc2C1)c1ccc(Cl)cc1 returned AMA1-RON2 inh -9%, Marburg entry inh inconclusive, CHX counter 71*, Shiga inhibitor 25* and Lassa entry inh inconclusive.
O=C(NCc1cccs1)c1ccc(CS(=O)(=O)c2ccc(Cl)cc2)o1 was read as AMA1-RON2 inh 2%, Marburg entry inh -14%, CHX counter -2, Shiga inhibitor -24 and Lassa entry inh 12µM*.
`O=C(NCc1ccccn1)c1ccccc1OCc1ccc(Cl)cc1Cl` gave AMA1-RON2 inh 29%.
O=C(/C=C/c1cccs1)NCc1cccs1 was read as AMA1-RON2 inh 12%.
For COc1ccc(OC)c(CC(=O)Nc2ccc3c(c2)CCC3)c1 the results were AMA1-RON2 inh inconclusive, Marburg entry inh -4%[46.1 µM], CHX counter 5, Shiga inhibitor 21 and Lassa entry inh 0%.
Screening O=P(Cc1cc(Br)cc(Br)c1OCCO)(c1ccccc1)c1ccccc1 returned AMA1-RON2 inh -2%, Marburg entry inh inconclusive, CHX counter -3, Shiga inhibitor 10 and Lassa entry inh inconclusive.
O=C(Cn1cnc2cc([N+](=O)[O-])ccc2c1=O)Nc1ccc(N2CCOCC2)cc1 was read as AMA1-RON2 inh 3%, Marburg entry inh 1%[46.1 µM], CHX counter -3, Shiga inhibitor 16 and Lassa entry inh -1%.
CC1CC(C)CN(C(=O)CSc2nnc(N)s2)C1 (stereo not drawn) was read as AMA1-RON2 inh -12%, CHX counter -2 and Shiga inhibitor -5.
CN(CCCC1CCCC1)C(=O)CCc1nnc(-c2ccccc2)o1 was read as AMA1-RON2 inh -10%, Marburg entry inh inconclusive, CHX counter 32*, Shiga inhibitor 53* and Lassa entry inh 29%[46.1 µM].
Cc1cc(C(=O)N/N=C/c2ccc3ccccc3c2)n[nH]1 was read as AMA1-RON2 inh 13%, CHX counter 23* and Shiga inhibitor 30*.
